# Compound activity (PubChem)
# Tg IFNy HTS – inhibitors of Toxoplasma gondii growth with IFN-gamma; Toxoplasma gondii growth in IFN-gamma-treated host cells; active compounds read low; activity change, negative = inhibition, % (concentration not given with the values); 69,000 tested, 3.8% active; AID 1259416; in the data active means activity change below about -70%, passing the limit was not always enough;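 further: host cells are HeLa cells infected with Toxoplasma gondii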
# Numbers without * were called inactive; ! = not active in a repeat. Shown is part of a subset that was picked to be rich in hits.
SMILES,Tg IFNy HTS
CCN(CC1CCOCC1)C1CCCNC1 (centres undefined),0
CN1CCN2CCN(Cc3ncc[nH]3)CC2C1=O (centres undefined),-2
CN1CCC2(CCN(Cc3ccncc3Cl)CC2)C1,2
COc1ccc(OC)c(/C=C/C(=O)C2C(=O)NC34CCCCC3C2c2ccccc2O4)c1 (centres undefined),-74*
CC(Cc1ccccc1F)NCCCC(=O)N(C)C (centres undefined),8
CN1CC(=O)N(c2cccnc2)CC12CCNC2 (centres undefined),-19
O=C(C[C@@H]1COC[C@H]2CNC[C@@H]21)NCCc1ccncc1,3
CN1CCN2CCN(C(=O)c3cc(=O)n(C)c(=O)n3C)CC2C1=O (centres undefined),40
C[C@H]1CCC/C=C/[C@@H]2C[C@H](O)C[C@H]2[C@H](O)/C=C/C(=O)O1,-77*
CN1C[C@H]2CN(Cc3nccn3C)C[C@H]2C1=O,88
Cc1cc(CN2C[C@H]3CN(C(=O)c4ccsc4)CCO[C@@H]3C2)no1,7
O=C(O)c1ccccn1.O=C(O)c1ccccn1.O=C(O)c1ccccn1.[Cr],11
C[C@]12CC[C@H](OC3OC(O)C(O)C(O)C3O)C=C1CCC1C2CC[C@]2(C)[C@@H](c3ccc(=O)oc3)CC[C@]12O (some centres undefined),-80*
CCN1CCN(C)C2(CCN(c3cccnc3)CC2)C1=O,-26
Cc1noc(C)c1CN1CCO[C@H]2CN(C(=O)C(C)C)C[C@@H]21,-38
Cc1ccc(-c2nccn2CCc2cnc[nH]2)c(C)c1F,-3
Fc1cnc(N2CCN3C[C@H](Oc4cncnc4)C[C@@H]3C2)nc1,26
Cc1noc(C)c1CN1CC2CC(C(=O)NC(C)C)C(C1)O2 (centres undefined),-4
N#CC(C#N)=Cc1ccc([N+](=O)[O-])c(O)c1,13
CC[C@H]1CN2CCC1C[C@@H]2[C@@H](O)c1ccnc2ccc(OC)cc12 (some centres undefined),-78*!
O=S1(=O)C=CC(NC2CCC3(CCNCC3)CC2)C1 (centres undefined),3
c1cnc(N2CCN3C[C@H](Oc4cncnc4)C[C@@H]3C2)nc1,20
CCC(=O)O[C@H]1CCC2C3CCC4=CC(=O)CC[C@]4(C)C3CC[C@@]21C (some centres undefined),-84*
O=[N+]([O-])c1cc([As](=O)(O)O)ccc1O,17
COCCO[C@@H]1C[C@@H]2CN(C(=O)c3ccncc3)CCN2C1,53
SMILES,Tg IFNy HTS
CN(C)C(=O)CN1CC2CONC2C1 (centres undefined),-7
C[N+]1(C)CCc2cc3c(cc2C1[C@@H]1OC(=O)c2c1ccc1c2OCO1)OCO3 (some centres undefined),-37
CCS(=O)(=O)NC[C@@]12COC[C@H]1CN(C(C)C)C2,-3
CC1(C)C(=O)C=C[C@@]2(C)C1C(=O)C(=O)[C@]1(C)C2CC[C@@]2(C)[C@H](c3ccoc3)C[C@H]3O[C@]321 (some centres undefined),-79*
O=C(Nc1ccccc1Cl)c1cc2cccnc2n(Cc2ccc(F)cc2)c1=O,46
CCOc1ccc(/C=C/C(=O)C2C(=O)NC34CCCCC3C2c2ccccc2O4)cc1OC (centres undefined),-80*
CCOP(=S)(OCC)Oc1nc(Cl)c(Cl)cc1Cl,-76*!
COC(=O)C1(Cc2ccccc2)C(=O)CC2CCC1N2Cc1cccc(OC)c1 (centres undefined),31
Cc1cc(F)ccc1NC(=O)c1c(O)c2cccnc2n(Cc2ccccc2)c1=O,1
CN(C)[C@H]1CN(C(=O)Cc2ccccn2)C[C@H]2CCCO[C@H]21,2
O=C(NC(=O)c1c(F)cccc1F)Nc1cc(Cl)c(OC(F)(F)C(F)C(F)(F)F)cc1Cl (centres undefined),-76*
Cc1c(Cl)cccc1NC(=O)c1cc2cccnc2n(Cc2ccccc2)c1=O,4
CN(C)C(=O)CN1CC2CCC1C2Oc1ccccn1 (centres undefined),74
Cc1cccc(C)c1NC(=O)c1cc2cccnc2n(Cc2ccccc2)c1=O,-17
CCCN1C(=O)C(C(=O)/C=C/c2ccc(C)cc2)C2c3ccccc3OC13CCCCC23 (centres undefined),4
COCC(=O)N1C[C@@H]2CCN(Cc3c(C)noc3C)C[C@H]2C1,-6
CCOc1ccccc1NC(=O)c1cc2cccnc2n(Cc2ccc(Cl)cc2)c1=O,11
Cc1cc2ncc3c(n2n1)CC1CCC3N1Cc1cn[nH]c1-c1cccs1 (centres undefined),-10
O=C(/C=C/c1ccc(Cl)cc1)C1C(=O)NC23CCCCC2C1c1ccccc1O3 (centres undefined),12
O=C(c1ccnnc1)N1C[C@H]2CN(Cc3ccccc3)C[C@H]2C1,-35
CC1(C)C(=O)[C@@H]2O[C@@H]2[C@@]2(C)C1C[C@@H](O)[C@]1(C)C2CC[C@@]2(C)[C@H](c3ccoc3)OC(=O)C3OC321 (some centres undefined),5
CC(C)N1CCN(C)C2(CCN(Cc3ccncc3)CC2)C1=O,4
CN(C)CCN1CC[C@H]2[C@@H]1CCN2C(=O)Cc1cccs1,8
